Measured values taken from the supplement of paper PMC10981050.
Where a name gives a salt, the structure may show the parent alone.

What follows are molecules tested on MOLM14 (assay: cell viability relative to vehicle control; higher = less cytotoxic). Conditions: 10 µM; SRSF2 genotype: SRSF2 wt/wt.
Summary of the method: (§1)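 Four leukaemia lines, as CRISPR-edited mutant clones and isogenic wild-type clones, were tested against Selleck bioactive, kinase and epigenetic probe libraries after removal of identity-inconsistent compounds. Cells were exposed to a single 10 µM dose for 48 h, and CellTiter-Glo luminescence was then read. Viability was calculated relative to the on-plate vehicle control.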

Row | SMILES | cell viability [%]
1 | CC(C)N(CCC(=O)c1ccc2ccccc2c1)Cc1ccccc1 | 0.45
2 | O=C(NCCN1CCOCC1)c1ccc(Cl)cc1 | 105
3 | CCS(=O)(=O)CCn1c([N+](=O)[O-])cnc1C [Tinidazole] | 98.2
4 | CCOc1ccc(Cc2cc([C@]34OC[C@](CO)(O3)[C@@H](O)[C@H](O)[C@H]4O)ccc2Cl)cc1 [Ertugliflozin] | 102
5 | OC[C@H]1O[C@@](CO)(O[C@H]2O[C@H](CO)[C@@H](O)[C@H](O)[C@H]2O)[C@@H](O[C@H]2O[C@H](CO)[C@@H](O)[C@H](O)[C@H]2O)[C@@H]1O [Melezitose] | 104
6 | O=C(O)CCCC[C@@H]1SC[C@@H]2NC(=O)N[C@@H]21 [Biotin (Vitamin B7)] | 108
7 | Cc1nnc(C(=O)NC(C)(C)c2nc(C(=O)NCc3ccc(F)cc3)c(O)c(=O)n2C)o1 [Raltegravir (MK-0518)] | 93.5
8 | CCOC(=O)C=Cc1ccc(OC)cc1 [Ethyl 4-Methoxycinnamate] | 84.5
9 | CCNC(=O)[C@@H]1CCCN1C(=O)[C@H](CCCN=C(N)N)NC(=O)[C@H](CC(C)C)NC(=O)[C@@H](CC(C)C)NC(=O)[C@H](Cc1ccc(O)cc1)NC(=O)[C@H](CO)NC(=O)[C@H](Cc1c[nH]c2ccccc12)NC(=O)[C@H](Cc1cnc[nH]1)NC(=O)[C@@H]1CCC(=O)N1 [S3718 Leuprolide Acetate.cdx] | 105
10 | CCCCOc1ccc(C(=O)Nc2ccc(F)cc2F)cc1 | 110
11 | O=C(NC1CCN(CCCCC2(C(=O)NCC(F)(F)F)c3ccccc3-c3ccccc32)CC1)c1ccccc1-c1ccc(C(F)(F)F)cc1 [Lomitapide Mesylate] | 0.3
12 | NC(=O)c1cccc(N)c1 [INO-1001 (3-Aminobenzamide)] | 96.6
13 | C=CC(=O)Nc1cc(N2CCN(CC)CC2)ccc1Nc1cc(N(C)C(=O)Nc2c(Cl)c(OC)cc(OC)c2Cl)ncn1 | 0.44
14 | COc1cc(C(=O)NC2CCCNC2)cc(OC)c1OC (stereo not given) [Troxipide] | 100
15 | FC(F)(F)Oc1ccc(-c2ccc3nnc(C(F)(F)F)n3c2)cc1 | 112
16 | C[Si](C)(C)CCOCn1ccc2c(-c3cn[nH]c3)ncnc21 | 106
17 | CCCNC(=O)Nc1ccc(Oc2ncnc3cc(OC)c(OC)cc23)cc1Cl | 105
18 | Cc1nc(=O)c2cc(CN(C)c3ccc(C(=O)N[C@@H](CCC(=O)O)C(=O)O)s3)ccc2[nH]1 [Raltitrexed (Tomudex)] | 80.6
19 | Cc1ccc(C)c(OCCCC(C)(C)C(=O)O)c1 [Gemfibrozil (Lopid)] | 109
20 | O=C1OC(COc2ccccc2[N+](=O)[O-])CC1Cc1ccccc1 (stereo not given) | 106
21 | CCC(=O)O[C@@H]1CC(=O)O[C@H](C)C/C=C/C=C/[C@H](O)[C@H](C)C[C@H](CC=O)[C@H](O[C@@H]2O[C@H](C)[C@@H](O[C@H]3C[C@@](C)(O)[C@@H](OC(=O)CC)[C@H](C)O3)[C@H](N(C)C)[C@H]2O)[C@H]1OC [Midecamycin] | 93.7
22 | CO[C@@]1(NC(=O)CSC[C@@H](N)C(=O)O)C(=O)N2C(C(=O)O)=C(CSc3nnnn3C)CS[C@@H]21 [Cefminox Sodium] | 106
23 | CNC[C@H](O)[C@@H](O)[C@H](O)[C@H](O)CO [Meglumine] | 107
24 | CCCCCCCCCCCCCC(=S)NCCCC[C@H](NC(=O)OCc1ccccc1)C(=O)Nc1ccccc1 [Thiomyristoyl] | 83.8
25 | Cc1cc(C(=O)NOCCO)c(Nc2ccc(I)cc2F)n(C)c1=O | 28.7

What follows are molecules tested on OCI-AML2 in the same assay as above. Conditions: 10 µM; SRSF2 genotype: P95H/wt.
Summary of the method: as §1

Row | SMILES | cell viability [%]
26 | Cc1cc(=O)oc2c(C=O)c(O)ccc12 | 92.5
27 | Cc1oncc1C(=O)Nc1ccc(C(F)(F)F)cc1 [Leflunomide] | 80.3
28 | CCn1c(C(=O)N(C2CC2)C2CC2)cc2c3c(ncn3C)c(Nc3cc(C)n(C)n3)nc21 | 43
29 | CC(/C=C1\SC(=S)N(CC(=O)O)C1=O)=C\c1ccccc1 [Epalrestat] | 102
30 | O=c1[nH]c(=O)n(C2CCCO2)cc1F (stereo not given) | 93.9
31 | CC(C(=O)O)c1ccc2c(c1)Cc1cccnc1O2 (stereo not given) [Pranoprofen] | 112
32 | CC1C(=O)OC2C(O)C34C5CC(C(C)(C)C)C36C(OC(=O)C6O)OC4(C(=O)O5)C12O (stereo not given) [Ginkgolide B] | 113
33 | Cc1nc(N(C)C(=O)Cc2ccc(-c3ccccn3)cc2)sc1S(N)(=O)=O [Pritelivir (BAY 57-1293)] | 98.5
34 | N[C@@H]1CCCN(c2c(/C=C3\SC(=O)NC3=O)cccc2-c2ccccc2)C1 | 78.6
35 | CCCCNc1ncc(-c2ccc(CN3CCOCC3)cn2)c(NC2CCC(O)CC2)n1 (stereo not given) | 16.1
36 | CCCc1cc(C(N)=S)ccn1 [Protionamide (Prothionamide)] | 100
37 | CC(C(=O)O)c1ccc2c(c1)CC(=O)c1ccccc1S2 (stereo not given) [Zaltoprofen] | 94.4
38 | COc1ccc2cc1Oc1ccc(cc1)C[C@H]1c3c(cc4c(c3Oc3cc5c(cc3OC)CCN(C)[C@@H]5C2)OCO4)CCN1C [Cepharanthine] | 0.56
39 | CC(COc1ccccc1Cc1ccccc1)N1CCCCC1 (stereo not given) [Benproperine phosphate] | 93.7
40 | Nc1nonc1C(=Nc1ccc(F)c(Cl)c1)NO | 98.2
41 | CC(C)N(CCC(=O)c1ccc2ccccc2c1)Cc1ccccc1 | 0.38
42 | O=C(NCCN1CCOCC1)c1ccc(Cl)cc1 | 105
43 | CCS(=O)(=O)CCn1c([N+](=O)[O-])cnc1C [Tinidazole] | 102
44 | CCOc1ccc(Cc2cc([C@]34OC[C@](CO)(O3)[C@@H](O)[C@H](O)[C@H]4O)ccc2Cl)cc1 [Ertugliflozin] | 104
45 | OC[C@H]1O[C@@](CO)(O[C@H]2O[C@H](CO)[C@@H](O)[C@H](O)[C@H]2O)[C@@H](O[C@H]2O[C@H](CO)[C@@H](O)[C@H](O)[C@H]2O)[C@@H]1O [Melezitose] | 96.3

Row | SMILES | cell viability [%]
46 | O=C(O)CCCC[C@@H]1SC[C@@H]2NC(=O)N[C@@H]21 [Biotin (Vitamin B7)] | 102
47 | Cc1nnc(C(=O)NC(C)(C)c2nc(C(=O)NCc3ccc(F)cc3)c(O)c(=O)n2C)o1 [Raltegravir (MK-0518)] | 95.4
48 | CCOC(=O)C=Cc1ccc(OC)cc1 [Ethyl 4-Methoxycinnamate] | 84.6
49 | CCNC(=O)[C@@H]1CCCN1C(=O)[C@H](CCCN=C(N)N)NC(=O)[C@H](CC(C)C)NC(=O)[C@@H](CC(C)C)NC(=O)[C@H](Cc1ccc(O)cc1)NC(=O)[C@H](CO)NC(=O)[C@H](Cc1c[nH]c2ccccc12)NC(=O)[C@H](Cc1cnc[nH]1)NC(=O)[C@@H]1CCC(=O)N1 [S3718 Leuprolide Acetate.cdx] | 102
50 | CCCCOc1ccc(C(=O)Nc2ccc(F)cc2F)cc1 | 85.7
51 | O=C(NC1CCN(CCCCC2(C(=O)NCC(F)(F)F)c3ccccc3-c3ccccc32)CC1)c1ccccc1-c1ccc(C(F)(F)F)cc1 [Lomitapide Mesylate] | 0.27
52 | NC(=O)c1cccc(N)c1 [INO-1001 (3-Aminobenzamide)] | 94.7
53 | C=CC(=O)Nc1cc(N2CCN(CC)CC2)ccc1Nc1cc(N(C)C(=O)Nc2c(Cl)c(OC)cc(OC)c2Cl)ncn1 | 1.37
54 | COc1cc(C(=O)NC2CCCNC2)cc(OC)c1OC (stereo not given) [Troxipide] | 99.7
55 | FC(F)(F)Oc1ccc(-c2ccc3nnc(C(F)(F)F)n3c2)cc1 | 89
56 | C[Si](C)(C)CCOCn1ccc2c(-c3cn[nH]c3)ncnc21 | 100
57 | CCCNC(=O)Nc1ccc(Oc2ncnc3cc(OC)c(OC)cc23)cc1Cl | 99.5
58 | Cc1nc(=O)c2cc(CN(C)c3ccc(C(=O)N[C@@H](CCC(=O)O)C(=O)O)s3)ccc2[nH]1 [Raltitrexed (Tomudex)] | 106
59 | Cc1ccc(C)c(OCCCC(C)(C)C(=O)O)c1 [Gemfibrozil (Lopid)] | 106
60 | O=C1OC(COc2ccccc2[N+](=O)[O-])CC1Cc1ccccc1 (stereo not given) | 117
61 | CCC(=O)O[C@@H]1CC(=O)O[C@H](C)C/C=C/C=C/[C@H](O)[C@H](C)C[C@H](CC=O)[C@H](O[C@@H]2O[C@H](C)[C@@H](O[C@H]3C[C@@](C)(O)[C@@H](OC(=O)CC)[C@H](C)O3)[C@H](N(C)C)[C@H]2O)[C@H]1OC [Midecamycin] | 96.2
62 | CO[C@@]1(NC(=O)CSC[C@@H](N)C(=O)O)C(=O)N2C(C(=O)O)=C(CSc3nnnn3C)CS[C@@H]21 [Cefminox Sodium] | 99.4
63 | CNC[C@H](O)[C@@H](O)[C@H](O)[C@H](O)CO [Meglumine] | 112
64 | CCCCCCCCCCCCCC(=S)NCCCC[C@H](NC(=O)OCc1ccccc1)C(=O)Nc1ccccc1 [Thiomyristoyl] | 90.2
65 | Cc1cc(C(=O)NOCCO)c(Nc2ccc(I)cc2F)n(C)c1=O | 39.4
